Compound activity: PubChem BioAssay, National Center for Advancing Translational Sciences (NCATS)
The list is not random: actives were taken first. Their share in the collection is about 21%.
Pf growth 96h: Primary qHTS for delayed death inhibitors of the malarial parasite plastid, 96 hour incubation. Potency, µM (top dose mostly 28.7 µM), actives largely listed as inhibitors. AID 504834, 2011. hit rate 6.9% among 320,000. P. falciparum luciferase reporter growth, 96 h
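Compounds incubated with erythrocytes infected by luciferase-expressing P. falciparum (2% hematocrit, 0.05% parasitemia final) for 96 hours, 37 C in 5% CO2. Growth inhibition scored as decreased luciferase luminescence.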
NS1 function inh: qHTS Assay for Inhibitors of Influenza NS1 Protein Function; hit rate 0.4% among 270,000; Potency, µM (highest dose often 46.1 µM); calls by dose curve; also: actives are rising curves; nearly all actives have a fitted effect of over 50% in size
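Growth recovery, yeast-based: influenza A NS1 expressed in S. cerevisiae causes slow growth, and suppressors are detected by OD600. The parent strain without NS1 is used as positive control.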
Cycloheximide cs: Cycloheximide Counterscreen for Small Molecule Inhibitors of Shiga Toxin. cell reporter, cycloheximide protein synthesis inhibition counterscreen. max response, %. hit rate 12% among 300,000. AID 2314, 2010; in the data active = max response mostly above about 13%, no sharp cut-off; inactive = mostly below about 14%; also: read at 38.3 µM for the half of the compounds with a filed dose
Shiga toxin inh: A qHTS for Small Molecule Inhibitors of Shiga Toxin | Vero cells, Shiga toxin protein synthesis inhibition reporter | AID 2315, 2010 | hit rate 9.2% among 290,000 | inhibition, % at 38.7 µM; in the data active = inhibition mostly above about 28%, no sharp cut-off; inactive = mostly below about 43%
Pf growth 48h: Primary qHTS for delayed death inhibitors of the malarial parasite plastid, 48 hour incubation. AID 504832, 2011. Potency, µM (top dose mostly 28.7 µM), most hits filed as inhibitors. hit rate 5.9% among 310,000. P. falciparum luciferase growth in erythrocytes, 48 h
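A one-generation exposure of luciferase-tagged malaria parasites in RPMI 1640/Albumax erythrocyte culture, 37 C and 5% CO2. Inhibition is inferred from decreased luminescence after adding detection reagent.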
Hits are given with their value; n = inactive; u = inconclusive; x = no result given; + = active, no number; [ ] = another dose, or the depositor's remark. Unless noted, calls follow the shape of the dose curve; as a rule, active = well fitted inhibition curve with a large enough effect; inconclusive = small, poorly fitted or top-dose-only effect, or another doubt; inactive = no such curve, though single readings can be large or run the other way.

SMILES	Pf growth 96h	NS1 function inh	Cycloheximide cs	Shiga toxin inh	Pf growth 48h
N#Cc1ccc(C(=O)NNC(=O)c2ccncc2)cc1	n	n	n	n	n
O=C(Nc1ccc(F)cc1)N1CCOCC1	u	n	n	n	n
COc1ccc(F)cc1CN1CCN(C(=O)CCC(=O)Nc2nnc(C(C)C)s2)CC1	u	n	n	n	n
CC(C)c1ccc(C(=O)CSc2ncn[nH]2)cc1	n	n	31	81	n
Cc1ccc(N2C(=O)[C@@H]3[C@H](C2=O)C2c4ccccc4C=CN2[C@@H]3C(=O)c2ccco2)c(C)c1 (some centres undefined)	n	n	n	n	u
CCN(CC)S(=O)(=O)c1ccc(NC(=O)c2ccc(NS(C)(=O)=O)cc2)cc1	x	n	n	n	n
O=C(CS(=O)(=O)c1ccc(F)cc1)NCCS(=O)(=O)c1ccccc1	n	n	n	n	n
CCOC(=O)c1ccc(S(=O)(=O)N2CC(=O)Nc3ccccc32)cc1	n	n	n	n	n
CCOC(=O)C1(Cc2cccc(Cl)c2)CCCN(C(=O)c2ccco2)C1 (centres undefined)	u	n	n	63.9	n
CCC(C)C(NC(=O)OC(C)(C)C)C(=O)NC1COC2CC(n3ccc(NC(C)=O)nc3=O)OC12 (centres undefined)	x	x	n	n	x
O=[N+]([O-])c1ccc2nc(-c3cccnc3)[nH]c2c1	n	n	21	n	n
Cc1ccccc1NC(=O)Nc1ccccn1	u	n	28.0	x	n
Cc1ccc(C)c(Cc2c(C)nc3c(C(=O)NCc4ccc5c(c4)OCO5)cnn3c2C)c1	10µM	n	n	n	x
CN(C(=O)COC(=O)CCC(=O)c1ccccc1)c1c(N)n(Cc2ccccc2)c(=O)[nH]c1=O	n	x	x	x	n
CCOc1ccccc1NC(=O)NCc1ccc2c(c1)OCO2	u	n	n	n	n
Cc1cc(=O)[nH]c(SCC(=O)N2CCN(C(c3ccccc3)c3ccccc3)CC2)n1	n	n	n	n	13µM
COc1cc(C(=O)Nc2nnc(S(=O)(=O)N3CCCCCC3)s2)cc(OC)c1OC	n	n	n	n	n
Cc1ccccc1NS(=O)(=O)c1ccc(C(=O)N2CCN(c3ccccc3O)CC2)cc1	5.2µM	n	n	n	13µM
CN(C)C(=O)N1CCN(S(=O)(=O)c2ccc3ccccc3c2)CC1	10µM	n	n	x	n
CCOC(=O)c1sc(NC(C)=O)cc1C	n	n	n	n	n
O=C(COCc1cc(-c2ccc3c(c2)OCO3)on1)Nc1cccnc1Cl	u	n	25	n	n
O=C(NC1CCCC1)c1ccccc1-c1nc2ccccc2[nH]1	x	n	n	n	n
Cc1cc(C(C)(C)C)oc1C(=O)N(CC(=O)NC1CCCC1)c1cccc(C(F)(F)F)c1	12µM	n	n	n	9.3µM
CC(C)(C)C(=O)[C@@H]1[C@@H]2C(=O)N(c3ccc4c(c3)OCCO4)C(=O)[C@@H]2C2c3ccccc3C=CN21 (some centres undefined)	n	n	16	n	u
CN1CCN(S(=O)(=O)c2cccc(C(=O)Nc3cc(C(N)=O)cc(C(N)=O)c3)c2)CC1	n	n	n	n	n
SMILES	Pf growth 96h	NS1 function inh	Cycloheximide cs	Shiga toxin inh	Pf growth 48h
CC(=O)Nc1cccc(NC(=O)c2cc(C)on2)c1	n	n	21	53	n
O=C1CCC/C(=N\NC(=O)c2ccc(NS(=O)(=O)c3ccc(Br)cc3)cc2)C1	n	n	n	n	n
CCCc1cc(C(=O)Nc2cccc(C(C)=O)c2)no1	u	n	31	67	x
CCCCCCCN(C(=O)CCl)c1ccccc1C	u	n	n	n	u
COc1ccc(-n2c(C)c(C)c3c(NCCCO)ncnc32)cc1	n	n	43	71	n
O=C(CCN1C(=O)C2CC=C(Cl)CC2C1=O)NCc1ccccc1 (centres undefined)	n	n[9.22 µM]	n	n	n
C=CCc1cc(OC)ccc1OCCOCCN1CCc2ccccc2C1	13µM	x	n	n	n[5.75 µM]
O=C(/C=C/c1ccccc1Cl)c1ccc[nH]1	u	n	36	52	n
CCn1c(C(C)NC(=O)c2cccc(C)c2)n[nH]c1=S (centres undefined)	n	n	n	n	n
CNc1nc(NCc2ccccc2)c2ccccc2n1	u	n	n	n	1.17µM
N#C/C(=C\C=C\c1ccccc1[N+](=O)[O-])C(=O)NCc1ccccc1	1.9µM	n	31	n	3.7µM
Cc1cc(Cc2cc(C)c(N)cc2N)c(N)cc1N	x	8.9µM	x	x	x
COCCN(C(=O)C(C)C)c1nnc(-c2cccc(C)c2)s1	n	n	n	n	u
CCc1ccc(OCCCC(=O)NCc2ccccc2)cc1	n	n	n	n	n
COc1ccc(C(NC(=O)CC(C)C)NC(=O)CC(C)C)cc1OC	10µM	n	n	n	n
O=C(O)c1ccccc1NS(=O)(=O)c1ccc2ccccc2c1	n	u	33	n	n
COc1ccc(-n2nc(C(=O)NCC(=O)N3CCC(C)CC3)c3ccccc3c2=O)cc1	n	n	32.7	47.8	u
CC(C)(C)OC(=O)N1CCNc2ccccc2C1	u	n	12	+	n
O=C(CSc1nnc(-c2ccccc2O)o1)N1CCc2ccccc2C1	n	n	n	n	x
Cc1cccc(-n2ncc(C(=O)NC3CCCC3)c2C2CCN(C(=O)OC(C)(C)C)CC2)c1	u	n	n	n	1.47µM
CCOC(=O)C1=C(C)C/C(=N\NC(=O)c2ccccc2O)CC1	u	n	23	n	u
Cc1cccc(NC(=S)NCCc2ccc3c(c2)OCCO3)c1C	u	x	n	n	n
COc1cccc(-c2nc(CS(=O)(=O)CC(=O)N3CCOCC3)c(C)o2)c1	n	n	n	n	n
CCCNc1c(NC(C)=O)c(=O)oc2ccccc12	n	n	n	n	n
Cc1c(C(=O)Nc2cccnc2Cl)oc2ccccc12	n	n	25.7	81.3	n
SMILES	Pf growth 96h	NS1 function inh	Cycloheximide cs	Shiga toxin inh	Pf growth 48h
CCCCNC(=O)CO/N=C(\C)c1cc2ccccc2o1	n	n	54	77	n
CCN(CC)c1ccc(/C=C(/C#N)c2nc3ccc(C)cc3[nH]2)c(OC(C)C)c1	10.4µM	n	14.7	n	u
COC(=O)c1c(C)[nH]c(C(C)=O)c1C	n	n	n	n	n
CCOc1ccc(-n2nc3ccc(NC(=O)CC)cc3n2)cc1	n	n	30.6	55.4	n
O=C(Oc1cccnc1)c1ccco1	n	n	n	n	n
CCC(NC(=O)c1ccncc1)c1ccccc1 (centres undefined)	15µM	n	n	n	n
